Assay results: PMC4336329 (PLoS ONE, 2015)
In all, about 310,000 compounds went through this assay and about 14,000 (4.5%) showed an effect of 50% or more. The effect is printed as a negative number. Shown is part of a subset that was picked to be rich in strong results.

Each compound was assayed against human ether-à-go-go-related gene (hERG) potassium channel (human, UniProt Q12809) (assay: primary screen, population patch clamp on CHO cells stably expressing hERG; higher = less effect of the substance).
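Also: peak tail current of the secondary pulse compared with the same well before compound.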

Chain of human ether-à-go-go-related gene (hERG) potassium channel (Q12809 whole entry, looked up): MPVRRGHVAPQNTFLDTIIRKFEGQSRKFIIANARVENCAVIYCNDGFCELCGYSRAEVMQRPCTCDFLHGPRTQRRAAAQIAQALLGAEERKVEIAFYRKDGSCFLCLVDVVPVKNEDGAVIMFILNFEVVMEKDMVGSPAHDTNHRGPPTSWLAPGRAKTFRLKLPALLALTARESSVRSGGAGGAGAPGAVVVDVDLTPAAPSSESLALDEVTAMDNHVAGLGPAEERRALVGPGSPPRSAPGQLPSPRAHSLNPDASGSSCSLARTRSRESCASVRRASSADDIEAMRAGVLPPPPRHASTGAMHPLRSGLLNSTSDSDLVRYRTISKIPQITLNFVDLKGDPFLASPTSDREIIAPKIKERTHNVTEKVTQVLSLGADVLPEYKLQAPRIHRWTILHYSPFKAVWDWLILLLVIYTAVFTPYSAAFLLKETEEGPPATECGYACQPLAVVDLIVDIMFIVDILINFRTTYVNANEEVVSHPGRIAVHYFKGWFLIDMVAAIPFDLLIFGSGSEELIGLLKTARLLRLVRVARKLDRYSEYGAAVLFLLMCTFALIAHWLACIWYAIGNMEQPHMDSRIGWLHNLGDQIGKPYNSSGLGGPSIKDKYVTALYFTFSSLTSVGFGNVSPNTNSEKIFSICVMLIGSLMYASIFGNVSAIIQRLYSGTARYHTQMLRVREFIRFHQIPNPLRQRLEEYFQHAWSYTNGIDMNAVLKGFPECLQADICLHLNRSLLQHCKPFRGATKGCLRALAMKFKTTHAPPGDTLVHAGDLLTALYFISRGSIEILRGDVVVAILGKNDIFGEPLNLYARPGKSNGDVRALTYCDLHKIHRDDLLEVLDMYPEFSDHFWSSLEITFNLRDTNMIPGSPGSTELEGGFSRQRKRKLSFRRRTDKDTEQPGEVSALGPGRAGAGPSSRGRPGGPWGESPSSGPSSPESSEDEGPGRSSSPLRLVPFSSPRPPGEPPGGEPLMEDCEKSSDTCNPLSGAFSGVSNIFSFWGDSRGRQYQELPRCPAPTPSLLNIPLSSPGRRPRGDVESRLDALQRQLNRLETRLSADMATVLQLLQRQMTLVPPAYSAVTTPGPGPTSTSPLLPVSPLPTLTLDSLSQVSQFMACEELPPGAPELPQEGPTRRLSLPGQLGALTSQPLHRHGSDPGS

Structure (SMILES)	hERG current change (%, negative = inhibition) at 10uM [%]
O=C(/C=C/c1cccc(Cl)c1)Nc1ccncc1	-17.1
Cn1c(-c2ccc(F)cc2)cnc1NCc1cccc(F)c1	-46
CSc1ccccc1NC(=O)COc1ccc(Cl)cc1Cl	-0.82
CCC(Sc1nncn1C)C(=O)Nc1nnc(-c2ccccc2Cl)s1 (centres unmarked)	-11
CC1CN(CCOCCSc2ccc(Cl)cc2)CC(C)O1.O=C(O)C(=O)O (centres unmarked)	-23.3
CC(NC(=O)c1cc([N+](=O)[O-])cc([N+](=O)[O-])c1)c1ccc(-n2ccnc2)cc1 (centres unmarked)	-73.5
COCCN(C(=S)Nc1cccc(C)c1)C(C)c1cccnc1 (centres unmarked)	-4.61
COc1ccc(CCNC(=O)c2c[nH]c3ccccc3c2=O)cc1OC	-1.95
COc1ccc(-c2nn(-c3ccccc3)cc2N)cc1	-3.82
Cc1ccc2cc(C(c3nnnn3C3CCCC3)N(Cc3ccccc3)Cc3ccco3)c(=O)[nH]c2c1 (centres unmarked)	10.7
O=C(Nc1cccc(Oc2ccc3c(c2)C(=O)NC3=O)c1)c1ccco1	-21.8
COc1cccc(NC(=O)CN(C)C(C)C(=O)Nc2ccc(C(C)=O)cc2)c1 (centres unmarked)	-22.9
CN(CCCNC(=O)c1cc2c(Cl)nc3ccccc3c2s1)Cc1ccccc1	-44.3
O=C(O)c1ccc(/C=C/c2nc3sc4c(c3c(=O)[nH]2)CCC4)cc1	14.2
COc1ccc(OCc2cc(C(=O)N3CCN(CC(=O)N(C)C)CC3)no2)c(Cl)c1	-13.4
CC(=O)N1CCN(C(=O)COc2ccccc2C(=O)Nc2ccccc2)CC1	-53.2
Cl.Clc1ccc(CN2C3=NCCN3c3ccccc32)cc1Cl	-75.9
Cc1ccc(SCc2ccc(C(=O)NCc3cccnc3)cc2)cc1	3.85
CCN(CC)CCCNC(=O)c1cn(C)c2ccc(S(=O)(=O)N(C)C)cc2c1=O	3.07
Cc1ccc(OCC(=O)N/N=C\c2cccn2C)c([N+](=O)[O-])c1	-8.65
O=C(CSc1nc(=O)n2ccccc2n1)N1CCN(c2ccccc2)CC1	-27.7
CCN(CC(=O)NC(C)(C)C)C(=O)C(c1ccccc1)c1ccccc1	23.5
O=C1CCCCC/C1=N/Nc1ccc(OCc2ccccc2)cc1	17.3

Structure (SMILES)	hERG current change (%, negative = inhibition) at 10uM [%]
Cc1c(CCOC(=O)CC23CC4CC(CC(C4)C2)C3)sc[n+]1Cc1ccccc1.[Cl-]	-42.1
O=C(/C=C\c1ccccc1OC(=O)c1ccccc1F)c1cc2ccccc2o1	-3.12
Cc1cccc(CN2CCN(CCCc3ccccc3)CC2)c1.O=C(O)C(=O)O	-75.4
O=C(c1ccc(Br)cc1)c1cc([N+](=O)[O-])ccc1N1CCCCC1	-25.3
Cc1onc(-c2c(F)cccc2Cl)c1C(=O)O/N=C(\N)c1ccc([N+](=O)[O-])o1	-16.8
CC(C(=O)Nc1ccc(C#N)cc1)N(C)Cc1cccs1 (centres unmarked)	-56.7
Cc1ccc(-n2cc(-c3ccccc3)c3c(=O)[nH]cnc32)cc1	8.89
COc1ccc(S(=O)(=O)N2CCCN(CC(=O)Nc3ccc(NC(C)=O)cc3)CC2)cc1	2.8
CCOC(=O)c1c(S(=O)(=O)NCc2cccs2)c(C)n(C)c1C	-12.1
COc1ccc(CCn2c(=N)c(C(=O)NC3CCCCC3)cc3c(=O)n4ccccc4nc32)cc1	-79.4
N/C(=N\OC(=O)c1ccc([N+](=O)[O-])cc1)c1cccnc1	-10.7
O=C(NCCc1ccccc1)C1CCC(Cn2c(=O)c3ccccc3n(Cc3cccnc3)c2=O)CC1 (centres unmarked)	-37.3
Cc1ccc(C(=O)N/C(=C\c2ccc(F)cc2)C(=O)NCCN2CCOCC2)cc1	-75.6
CCCCSc1nc(C)cc(NC(=S)Nc2ccc(OC)cc2)n1	-25.4
COc1cccc(CN2CCN(C(=O)Nc3ccc([N+](=O)[O-])cc3)CC2)c1	-57.2
O=S(=O)(c1cccc(C(F)(F)F)c1)N(CCCN1CCOCC1)Cc1cccs1	-74.9
Clc1ccc(OCCNCCc2ccccc2)cc1.O=C(O)C(=O)O	-73.7
Cc1ccc(C)n1-c1nnc(N2CCC(C(=O)NCCCN3CC(C)CC(C)C3)CC2)s1 (centres unmarked)	-17.7
O=C1C=C(c2ccc(F)cc2OCc2ccccc2)C[C@@H](c2ccc(Cl)cc2)C1	6.91
COc1ccc(N2CCN(C(=S)NCc3ccccc3)CC2)cc1	15.3
O=C(CCn1nc(-c2ccc(Cl)cc2)ccc1=O)N1CCOCC1	-36.9
CCCCN1C(=O)C(=O)N(CC(=O)N2N=C3/C(=C/c4ccco4)CCCC3C2c2ccco2)C1=O (centres unmarked)	-75
CCN(CC)CC#CC(O)(c1ccccc1)c1ccccc1	-42.5

Structure (SMILES)	hERG current change (%, negative = inhibition) at 10uM [%]
Cl.NS(=O)(=O)c1ccc(CCNCc2cccs2)cc1	4.04
O=C(c1ccc(=O)oc1)N1CCC(C(O)(c2ccccc2)c2ccccc2)CC1	-29.2
CCc1cc2c(N3CCN(C)CC3)ncnc2s1.Cl	-29
Cc1c(NC(=O)C2CCN(S(=O)(=O)c3ccccc3)CC2)c(=O)n(-c2ccccc2)n1C	4.47
CCOc1ccccc1N1CCN(C(=O)c2c(-c3ccccc3Cl)noc2C)CC1	2.42
CSc1ccc(CN2CCN(C(=O)CC(C)C)CC2)cc1	9.42
Cc1ccc(S(=O)(=O)N(C)CC(=O)OCC(=O)NCCN2C(=O)CSC2=O)cc1	-9.67
CCOc1cccc(OCCCOc2cccc3cccnc23)c1	-8.52
CCN1/C(=C2\C(=O)N(C)C(=S)N2C)C=Cc2cc(C)ccc21	-33.4
Cc1ccc(NC(=O)COc2ccc(-n3ccnc3)cc2)cc1Cl	-33.6
O=C(O)CC12C[C@H]3C[C@@H](C1)CC(n1ncc(N4CCN(c5ccccc5)CC4)c(Cl)c1=O)(C3)C2	6.36
Cc1ccc(C(=O)O/N=C(\c2ccccc2)c2cccnc2)cc1	-18.7
CCNC(=O)NC(=O)COC(=O)CCc1nc(=O)c2ccccc2n1C	4.87
CCOC(=O)c1c(NC(=O)CC2Nc3ccccc3NC2=O)sc(C)c1C (centres unmarked)	10.6
CCOC(=O)C(C)NC(=O)c1cn(-c2ccc(OC)cc2)c(=O)c2ccccc12 (centres unmarked)	5.7
Cc1cc(N)c2ccccc2n1	7.4
CC1CCN(CCCCOc2cccc(Br)c2)CC1.O=C(O)C(=O)O	-69
COc1ccc(-n2c(N)c(C(=O)NCc3ccco3)c3nc4ccccc4nc32)cc1OC	16.7
CS(=O)(=O)O.O=C(O)c1ccc2c(c1)c1c3n2CCNC3CCC1 (centres unmarked)	20.7
CC(=O)NC(Cc1ccc(F)c(F)c1)C(=O)NC1CCN(c2nnnn2-c2ccccc2)CC1 (centres unmarked)	-54.6
COc1ccc(NC(=O)N2CCN(c3ccc([N+](=O)[O-])cc3)CC2)cc1	-36.9
COc1ccc(Nc2nnc(SCc3cc(=O)n4ccsc4n3)s2)cc1	-68.9
COc1ccc(Br)cc1/C=C(\C(=O)O)c1ccc(S(=O)(=O)N2CCCCC2)s1	0.483

Structure (SMILES)	hERG current change (%, negative = inhibition) at 10uM [%]
Cn1c(N2CCOCC2)nc2c1c(=O)n(Cc1ccc(Cl)cc1)c(=O)n2C	-54.5
Cl.O=C(NCCN1CCN(c2ccccc2)CC1)c1cccc(Cl)c1	-54.2
COc1cccc(CCNC(=O)C2CCCN(c3ncnc4c3nc3n4CCCCC3)C2)c1OC (centres unmarked)	-74.7
O=Cc1cn(-c2ccccc2)nc1-c1ccc2c(c1)OCCO2	-0.855
O=C(CNC(=O)c1sc2ccccc2c1Cl)OCc1ccccc1	3.28
COCCNc1nc(N)c([N+](=O)[O-])c(NC2CCCCC2)n1	4.56
COc1ccc(CN(C)CC(=O)Nc2ccc(Cl)cc2F)c(OC)c1.O=C(O)C(=O)O	-16.1
COc1ccccc1CN1CC(C(=O)NCCCc2ccc(F)cc2)CCC1=O (centres unmarked)	-41
O=C(CSc1ccccc1Cl)NC1CCCc2ccccc21 (centres unmarked)	-1.17
Cc1ccc(C(=O)NCC(c2ccco2)N2CCc3ccccc32)cc1 (centres unmarked)	-13
COc1ccc(C(=O)N2CCN(C)C(=O)[C@@H]2C)cc1OC1CCN(C(C)=O)CC1	12.6
COc1ccc(Br)cc1S(=O)(=O)N(CC(=O)N1CCN(C)CC1)c1ccccc1	-22.6
CCc1ccc(NC(=O)COc2cccc(-n3cnnn3)c2)cc1	-68
CCOc1ccc(OCCC(=O)N(CC)CC(=O)NCc2ccc(Cl)cc2)cc1	-60.5
CCCCOC(=O)C[N+](C)(C)CCOC1CC2CCC1(C)C2(C)C.[Br-] (centres unmarked)	-52.7
CCCNC(=O)c1onc(CSc2ccc(F)cc2)c1C(=O)NCCC	5.35
COc1ccc(S(=O)(=O)NCCc2cn3nc(C)c(C)nc3n2)cc1F	3.38
CC1CN(c2ccc(Cl)cc2[N+](=O)[O-])CCN1S(C)(=O)=O (centres unmarked)	-41.2
COc1cccc(NC(=O)N2CCC(n3nnc4ccccc43)CC2)c1	-18.8
Cc1cc(OCc2ccc(C(=O)n3cccn3)o2)ccc1Cl	-0.553
COc1cc2c(cc1OC)C(C1C(=O)CCCC1=O)N(C(=O)CCl)CC2 (centres unmarked)	14.1
COc1ccc(NC(=O)CSc2nccn2Cc2ccccc2)cc1	-4.86
CN(CC(=O)Nc1cccc2ccccc12)c1ccc(S(=O)(=O)N2CCOCC2)cn1	11.8
